Drawing on PubChem BioAssay (NCI), this text covers growth for eight compounds.

This is part of a sample that, as a whole, favours compounds with a hit. Of some 83,000 tested, about 20% had one in any assay.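 The endpoint reported here, percent growth, reads 100 for growth as untreated, 0 for no net growth and -100 for all cells dead.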 Values without a mark were called inactive. Calls of active or inactive are those of the source. Rule for the calls: active = growth percent below 10; inactive = the rest.

Among the test systems are NCI-H23 lung; NCI-H322M lung; HOP-62 NSCLC; NCI-H460 lung; HOP-92 NSCLC; NCI-H522 lung; A549/ATCC NSCLC; 786-0 renal; COLO 205 colon; DU-145 prostate; K-562 leukemia; MALME-3M melanoma; MDA-MB-231 breast; RXF 393 renal; SF-268 CNS; SF-295 CNS; SF-539 CNS; UACC-257 melanoma; M14 melanoma; HCT-15 colon.
What all share (assay): NCI-60 one-dose screen, 48 h (100 = growth as untreated, 0 = no growth, -100 = all killed)
What all share (settings): 10 µM unless noted

Turning to `CC(C)C[C@H](C(=O)N[C@H](C(N)=O)C(C)C)N1CC=CCN(OCc2ccccc2)S1(=O)=O`, the growth in the assay with NCI-H23 lung was 111% [2.5 µM]; in the assay with NCI-H322M lung, 105% [2.5 µM]; in the assay with HOP-62 NSCLC, 99.3% [2.5 µM]; in the assay with NCI-H460 lung, 110% [2.5 µM]; in the assay on HOP-92 NSCLC it was 82.9% [2.5 µM]; with NCI-H522 lung, 86.4% [2.5 µM]. In addition, the growth in the assay on A549/ATCC NSCLC was 94.5% [2.5 µM]; in the assay on 786-0 renal it was 102% [2.5 µM]; with COLO 205 colon, 105% [2.5 µM]; with DU-145 prostate, 131% [2.5 µM]; in the assay on K-562 leukemia, 100% [2.5 µM]; in the assay on MALME-3M melanoma it was 113% [2.5 µM]. Further, the growth with MDA-MB-231 breast is 93.4% [2.5 µM]; in the assay with RXF 393 renal, 111% [2.5 µM]; in the assay on SF-268 CNS it was 108% [2.5 µM]; in the assay on SF-295 CNS, 114% [2.5 µM]; in the assay with SF-539 CNS it was 99.9% [2.5 µM]; in the assay with UACC-257 melanoma, 91.2% [2.5 µM]. The growth in the assay with M14 melanoma was 100% [2.5 µM]; in the assay on HCT-15 colon it was 104% [2.5 µM].

As for `COC(=O)c1ccc(NC(=O)CSc2nc3ccccc3c(=O)n2-c2ccccc2)cc1`, the growth in the assay with NCI-H23 lung is 95.4%; in the assay with NCI-H322M lung, 103%; in the assay with HOP-62 NSCLC, 106%; with NCI-H460 lung, 99.2%; with HOP-92 NSCLC, 79.7%; in the assay with NCI-H522 lung, 80.6%. The growth was 88.8% in the assay with A549/ATCC NSCLC; 100% with 786-0 renal; 120% in the assay on COLO 205 colon; 108% with DU-145 prostate; 95.1% in the assay on K-562 leukemia; 109% with MALME-3M melanoma. The growth with MDA-MB-231 breast is 95.7%; with RXF 393 renal, 111%; in the assay with SF-268 CNS it was 92%; in the assay with SF-295 CNS, 102%; in the assay with SF-539 CNS, 100%; in the assay on UACC-257 melanoma, 90.4%. Moreover, the growth in the assay on M14 melanoma and in the assay on HCT-15 colon was 105% each time.

In the case of `O=c1oc2ccc(Cl)cc2c(=O)n1-c1cc(C(F)(F)F)cc(C(F)(F)F)c1`, the growth with NCI-H23 lung is -5.36% (active); in the assay with NCI-H322M lung, 3.4% (active); with HOP-62 NSCLC, -9.09% (active); in the assay with NCI-H460 lung, 1.5% (active); in the assay with HOP-92 NSCLC, -7% (active); with NCI-H522 lung, -14.3% (active). Moreover, the growth was 6.11% (active) with A549/ATCC NSCLC; -11.8% (active) in the assay with 786-0 renal; -74.8% (active) in the assay on COLO 205 colon; 14.4% with DU-145 prostate; 8.63% (active) with K-562 leukemia; -33.8% (active) in the assay on MALME-3M melanoma. The growth with MDA-MB-231 breast was -21.9% (active); with RXF 393 renal, -5.99% (active); with SF-268 CNS it was 3.66% (active); in the assay with SF-295 CNS, -65.1% (active); in the assay on SF-539 CNS, -5.73% (active); with UACC-257 melanoma, -14.7% (active). The growth in the assay with M14 melanoma was -22.5% (active); with HCT-15 colon, -5.03% (active).

As for `COc1ccc(-c2nc(N3CCN(C(=O)C4CCCCC4)CC3)c3c4c(sc3n2)CCCC4)cc1`, the growth was 44% with NCI-H23 lung; 43.1% in the assay on NCI-H322M lung; -84.5% (active) with HOP-62 NSCLC; -32.8% (active) in the assay with NCI-H460 lung; 44.8% in the assay on HOP-92 NSCLC; -23.9% (active) in the assay on NCI-H522 lung. The growth was -36.3% (active) in the assay with A549/ATCC NSCLC; -78.4% (active) with 786-0 renal; -38.5% (active) in the assay on COLO 205 colon; -21.9% (active) with DU-145 prostate; 0.112% (active) with K-562 leukemia; -56.2% (active) with MALME-3M melanoma. The growth was 36.9% in the assay with MDA-MB-231 breast; -59.3% (active) with RXF 393 renal; 20.3% in the assay with SF-268 CNS; -82% (active) in the assay on SF-295 CNS; -1.73% (active) in the assay with SF-539 CNS; 63.5% with UACC-257 melanoma. Also, the growth was 29.9% in the assay on M14 melanoma and 49.2% in the assay with HCT-15 colon.

`COc1cccc(C(=O)NC(c2ccc(C)cc2)c2cc(Cl)c3cccnc3c2O)c1` (stereo not given): the growth was 28.7% in the assay on NCI-H23 lung; 9.1% (active) in the assay on NCI-H322M lung; 9.9% (active) in the assay on HOP-62 NSCLC; 0.0612% (active) in the assay with NCI-H460 lung; 31.8% in the assay on HOP-92 NSCLC; 9.38% (active) in the assay on NCI-H522 lung. The growth in the assay on A549/ATCC NSCLC was 6.84% (active); in the assay with 786-0 renal it was 6.38% (active); in the assay with COLO 205 colon, 14.4%; with DU-145 prostate it was 15.3%; in the assay on K-562 leukemia it was 7.41% (active); in the assay with MALME-3M melanoma, -1.84% (active). The growth in the assay on MDA-MB-231 breast is 31.2%; with RXF 393 renal, 9.4% (active); with SF-268 CNS, 6.71% (active); in the assay on SF-295 CNS it was -0.279% (active); with SF-539 CNS, 1.97% (active); in the assay with UACC-257 melanoma, -7.2% (active). In addition, the growth in the assay on M14 melanoma is -13.9% (active); with HCT-15 colon it was 28.1%.

In the case of `CS(=O)(=O)Nc1ccc(C(=O)NC(C(=O)NO)c2ccc(-c3cccc(F)c3)cc2)cc1` (stereo not given), the growth was 45.6% in the assay on NCI-H23 lung; 53.5% with NCI-H322M lung; 99.1% in the assay on HOP-62 NSCLC; 89.7% in the assay on NCI-H460 lung; -8.77% (active) in the assay with HOP-92 NSCLC; 30% in the assay with NCI-H522 lung. Also, the growth with A549/ATCC NSCLC was 103%; in the assay with 786-0 renal, 72.8%; in the assay on COLO 205 colon, 109%; in the assay on DU-145 prostate, 83.5%; in the assay with K-562 leukemia it was 90%; with MALME-3M melanoma, 92%. Also, the growth was 42.1% with MDA-MB-231 breast; 106% in the assay with RXF 393 renal; 47.3% with SF-268 CNS; 93.7% in the assay on SF-295 CNS; 92.6% with SF-539 CNS; 101% with UACC-257 melanoma. The growth with M14 melanoma is 85.3%; in the assay on HCT-15 colon, 91.5%.

`CC(C)c1ccc(S(=O)(=O)NC(=O)NC2CCCC2)cc1`: the growth is 101% in the assay on NCI-H23 lung; 98% with NCI-H322M lung; 100% with HOP-62 NSCLC; 104% in the assay on NCI-H460 lung; 107% with HOP-92 NSCLC; 97.2% in the assay on NCI-H522 lung. Besides, the growth is 87.7% with A549/ATCC NSCLC; 103% in the assay on 786-0 renal; 108% in the assay on COLO 205 colon; 107% in the assay on DU-145 prostate; 103% in the assay on K-562 leukemia; 97.1% with MALME-3M melanoma. The growth was 102% in the assay on MDA-MB-231 breast; 115% with RXF 393 renal; 101% in the assay on SF-268 CNS; 97.7% in the assay with SF-295 CNS; 96.1% with SF-539 CNS; 95.7% in the assay with UACC-257 melanoma. Further, the growth is -52.9% (active) in the assay with M14 melanoma and 97.3% with HCT-15 colon.

Regarding `CN1CCN(Cc2ccc(C(=O)Nc3cncc(C#Cc4cnc(N)c5ccccc45)c3)cc2C(F)(F)F)CC1`, the growth with NCI-H23 lung is -41.8% (active); in the assay with NCI-H322M lung it was -31.5% (active); in the assay on HOP-62 NSCLC it was -48.4% (active); in the assay on NCI-H460 lung, -80.8% (active); in the assay on HOP-92 NSCLC it was 45.2%; in the assay on NCI-H522 lung, -54.3% (active). Besides, the growth with A549/ATCC NSCLC is -67.8% (active); in the assay with 786-0 renal, -82.1% (active); with COLO 205 colon, -50.9% (active); with DU-145 prostate, -87.2% (active); in the assay on K-562 leukemia, -46% (active); in the assay on MALME-3M melanoma it was -86.9% (active). Further, the growth in the assay on MDA-MB-231 breast is -82.2% (active); in the assay on RXF 393 renal, -81.5% (active); in the assay on SF-268 CNS, -69.5% (active); in the assay with SF-295 CNS, -82.7% (active); in the assay with SF-539 CNS, -95.9% (active); with UACC-257 melanoma it was -75% (active). The growth is -85.2% (active) with M14 melanoma and -37.6% (active) in the assay with HCT-15 colon.
